Results on nine molecules are retold here after PubChem BioAssay (NCI).

SMILES strings stand for the structures. This is part of a sample that, as a whole, favours compounds with a hit. Of some 83,000 tested, about 20% had one in any assay.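 Interpretation: 100, growth as untreated; towards 0, rising growth inhibition; 0, no net growth; 0 to -100, cell death. Compounds scoring below 10 were considered active.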 Unmarked numbers belong to inactive results. Activity calls are given as the source filed them.

Common to all, as to assay: NCI-60 one-dose screen, 48 h (100 = growth as untreated, 0 = no growth, -100 = all killed)
Conditions in all cases: 10 µM unless noted

In experiment [1] the test system is SR leukemia.
Experiment [2] has as its system RPMI-8226 leukemia.
Experiment [3] has as its system OVCAR-8 ovarian.
Experiment [4] relates to OVCAR-5 ovarian.
The test system of experiment [5] is OVCAR-4 ovarian.
Experiment [6] concerns IGROV1 ovarian.
Experiment [7] concerns OVCAR-3 ovarian.
Experiment [8] has as its system NCI/ADR-RES ovarian.
Experiment [9] has as its system T-47D breast.
In experiment [10] the test system is BT-549 breast.
Experiment [11] has as its system MDA-MB-435 melanoma.
The test system of experiment [12] is SW-620 colon.
In experiment [13] the test system is MCF7 breast.
The subject of experiment [14] is HCT-116 colon.
Experiment [15] has as its system HCC-2998 colon.
Experiment [16] concerns KM12 colon.
The test system of experiment [17] is SK-OV-3 ovarian.
The test system of experiment [18] is HS 578T breast.

Regarding `CCN(CC)CC(O)CNc1c2ccc(Cl)cc2nc2ccc(OC)cc12` (stereo unspecified), the growth was 0.563% (active) in [1]; -30.9% (active) in experiment [2]; -40.3% (active) in experiment [3]; -25.3% (active) in experiment [4]; -4.45% (active) in experiment [5]; -24.9% (active) in experiment [6]. For the same molecule, the growth in experiment [7] is -23.9% (active); in experiment [8] it was -24.4% (active); in experiment [9], 49.7%; in experiment [10], 42.9%; in [11], -72.1% (active); in experiment [12], -37% (active). The growth in [13] is -0.467% (active); in experiment [14], -32.1% (active); in [15], -92.2% (active); in experiment [16] it was -30.9% (active).
Turning to `CN1CCN(CCCOc2ccc3nc(Nc4cc(Cl)cc(Cl)c4)ccc3c2)CC1`, the growth in [1] is -54.8% (active); in experiment [2], -35.1% (active); in [3], -47.3% (active); in experiment [4] it was -57.4% (active); in experiment [17], -59% (active); in experiment [6], -46.8% (active). In addition, the growth was -80.5% (active) in experiment [7]; -34.8% (active) in experiment [8]; -68.6% (active) in [9]; -43.2% (active) in [10]; -87.1% (active) in experiment [11]; -82.1% (active) in experiment [12]. Also, the growth is -89.2% (active) in [13], -78.2% (active) in [14], -89.2% (active) in experiment [15] and -88.7% (active) in experiment [16].
Take `CCOC(=O)c1c2c(c(C)n1C)-c1nn(Cc3ccc(OC)cc3)cc1CC2`: the growth in experiment [1] was 71.2%; in [2], 77.8%; in experiment [3] it was 100%; in experiment [5] it was 71.2%; in [17], 109%; in experiment [6] it was 111%. Besides, the growth in [7] is 108%; in experiment [9], 64.4%; in experiment [10] it was 271%; in experiment [11], 100%; in [12], 96.9%; in [13] it was 99.3%. Further, the growth in experiment [14] is 84.4%; in experiment [15], 109%; in experiment [16] it was 92.4%.
For the molecule `CC(=O)c1cc2c(o1)C(=O)c1ccccc1C2=O`, the growth was 1.01% (active) in experiment [1]; -44% (active) in [2]; -43.8% (active) in experiment [3]; -86.1% (active) in experiment [4]; -96.9% (active) in [5]; -66.9% (active) in experiment [6]. For the same molecule, the growth in experiment [7] was -85.5% (active); in experiment [18] it was -23.7% (active); in experiment [9] it was -25.3% (active); in experiment [10], -87.7% (active); in experiment [11] it was -94.4% (active); in [12], -77.4% (active). For the same molecule, the growth was -65.6% (active) in [13], -83.6% (active) in experiment [14], -87.8% (active) in [15] and -63.6% (active) in [16].
Turning to `CNC1(C#N)CCN(Cc2ccccc2)CC1`, the growth in experiment [1] is 132%; in experiment [2], 110%; in experiment [3], 113%; in [4] it was 100%; in [17] it was 99.4%; in [6], 101%. Also, the growth in experiment [7] is 99.9%; in [18], 104%; in experiment [8], 103%; in experiment [9] it was 5.3% (active); in experiment [10], 203%; in [11] it was 95.4%. For the same molecule, the growth in experiment [12] is 105%; in experiment [13] it was 102%; in experiment [14] it was 106%; in experiment [15], 106%; in [16], 103%.
`O=C1C2=C(CCN(Cc3ccccc3)C2)N2CCN=C2N1Cc1ccc(F)cc1F`: the growth in [1] was 55.5%; in experiment [2] it was 19.3%; in experiment [3] it was 17.4%; in experiment [4], 56.4%; in experiment [17], 27.8%; in [6], 47.5%. The growth is 26.8% in experiment [7]; 45.8% in [18]; 20.1% in experiment [8]; 33.4% in [9]; 34.6% in [10]; 32.3% in [11]. Besides, the growth in experiment [12] was 40.9%; in experiment [13], 30.1%; in experiment [14] it was 23.3%; in experiment [15] it was 34.3%; in experiment [16], 44.7%.
`COc1ccc(NC(=O)c2cccc(-c3cc(=O)c4c(O)c(OC)c(OC)cc4o3)c2)cc1`: the growth was 80.8% in experiment [1]; 92.5% in experiment [2]; 80.6% in experiment [3]; 97.5% in [4]; 97.5% in experiment [5]; 95.1% in experiment [6]. For the same molecule, the growth was 50.6% in experiment [7]; 56.1% in experiment [18]; 85.3% in experiment [8]; 31% in [10]; 105% in experiment [11]; 102% in experiment [12]. For the same molecule, the growth is 93.3% in experiment [13], 70.5% in [14], 101% in experiment [15] and 103% in experiment [16].
With `CC12CC(C#N)CCC1O2` (stereo unspecified), the growth is 98.9% in experiment [1]; 106% in [2]; 105% in experiment [3]; 105% in experiment [4]; 115% in [17]; 99.2% in experiment [6]. Also, the growth in [7] is 117%; in experiment [18], 105%; in experiment [8] it was 115%; in experiment [9], 116%; in experiment [10], 111%; in experiment [11] it was 121%. The growth is 97.3% in experiment [12]; 97.9% in experiment [13]; 108% in [14]; 114% in [15]; 113% in experiment [16].
In the case of `O=C(Nc1ccccc1)c1sc(-c2cccc(C(F)(F)F)c2)cc1O`, the growth in experiment [1] is 62.5%; in experiment [2], 35.5%; in experiment [3], 66%; in [4] it was 104%; in experiment [17], 74.6%; in experiment [6] it was 66.5%. For the same molecule, the growth in experiment [7] is 53.1%; in experiment [18] it was 63.8%; in experiment [8], 83.2%; in [9] it was 59.3%; in [10], 70.8%; in experiment [11] it was 77.9%. The growth in experiment [13] was 74.7%; in experiment [14], 67.9%; in experiment [15] it was 98.2%; in experiment [16], 92.3%.
